Source: PubChem BioAssay AID652257 (The Scripps Research Institute Molecular Screening Center, 2013)
Screen size: about 370,000 compounds; about 4,800 (1.3%) were called active.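 The calls were made as follows: active = inhibition above about 21% made by adding two undisclosed values (limit read from the data); inactive = the rest.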 The entries come from a sample that favours actives as a whole.

Target: Protein arginine N-methyltransferase 1 (Homo sapiens) (UniProt Q99873)
Assay: PRMT1 methyltransferase inhibitors, primary screen, biochemical, fluorescence polarization (AID 652257)
Conditions: recombinant PRMT1, activity-based probe fluorescence polarization; at 2.79 µM; hits give high values

Protein arginine N-methyltransferase 1 (Homo sapiens), sequence (Q99873 whole entry, looked up): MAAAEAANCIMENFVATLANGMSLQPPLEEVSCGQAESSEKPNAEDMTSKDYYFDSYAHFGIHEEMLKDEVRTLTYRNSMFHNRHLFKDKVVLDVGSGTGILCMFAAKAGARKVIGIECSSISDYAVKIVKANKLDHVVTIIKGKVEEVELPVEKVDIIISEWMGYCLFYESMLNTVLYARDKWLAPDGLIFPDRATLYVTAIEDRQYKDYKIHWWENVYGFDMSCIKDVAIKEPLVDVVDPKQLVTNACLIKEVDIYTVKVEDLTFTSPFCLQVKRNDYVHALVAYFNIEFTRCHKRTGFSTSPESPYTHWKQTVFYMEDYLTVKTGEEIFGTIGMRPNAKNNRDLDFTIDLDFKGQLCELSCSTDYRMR

inhibition, inactive:
Cc1c(C(C)CCCO)oc(=O)c2c1Oc1c(C)c(C(C)C[C@@H](C)O)oc(=O)c1C2 (some centres not stated) 1.8%
CCN(C(=O)CSc1cccc[n+]1[O-])c1ccccc1 -2.83%
COc1ccccc1C(C)NC(=O)Cc1ccsc1 (configuration not stated) -0.88%
COc1cccc(N2C(=O)CC(N3CCc4ccccc4C3)C2=O)c1 (configuration not stated) 4.88%
O=C(NCc1cccs1)C1CCN(S(=O)(=O)c2ccccc2[N+](=O)[O-])CC1 -2.52%
CCCCn1c(N)c(N(CCOC)C(=O)c2oc3ccc(OC)cc3c2C)c(=O)[nH]c1=O -1%
CN(C)[C@H]1CCN(c2cccc3c2S(=O)(=O)N2CC[C@H](C2)O3)C1 0.28%
COC(=O)C[C@@H]1CC[C@H]2[C@@H](COc3ccc(NS(=O)(=O)CC(F)(F)F)cc3C(=O)N2C)O1 4.04%
O=S(=O)(c1ccc2c(c1)OCCO2)N1CCc2ccccc21 -3.53%
O=C(COC(=O)c1ccc2c(c1)OCCO2)NCc1ccccc1Cl -2.85%
CN(C)CC(=O)N[C@@H]1C[C@@H]2O[C@H](CO)CC[C@@H]2O[C@@H]1CCc1ccc(C#Cc2ccccc2)cc1 -0.26%
O=C(C1CCCN1S(=O)(=O)c1ccccc1)N1CCc2ccccc2C1 (configuration not stated) -6.97%
CC1CN(Cc2ccco2)C(=S)N(c2ccccc2)C1=O (configuration not stated) 6.21%
COC1=C[C@H](C(=O)NCCNC(C)=O)[C@H](C)[C@@H](c2ccccc2)CC1=O 0.29%
COc1cccc(N2CC(NS(=O)(=O)c3cccs3)CC2=O)c1 (configuration not stated) 0.96%
O=C(N/N=C/C=C/c1ccco1)c1cccs1 17.1%
Oc1c(C(c2cccs2)N2CCN(c3ccc(F)cc3)CC2)sc2ncnn12 (configuration not stated) -2.78%
CC(C)CSc1nnc(-c2cccnc2)n1Cc1ccccc1 1.95%
O=C(NC1CCCCN(Cc2cccc(C(F)(F)F)c2)C1=O)c1ccccc1I (configuration not stated) -1.71%
O=c1[nH]c2ccccc2s1 5.51%
CC(C)N1CCCCC(NC(=O)c2ccc3ccccc3c2)C1=O (configuration not stated) 1.16%
CC(C)N1CCCCC(NC(=O)C(C)(C)C)C1=O (configuration not stated) -1.77%
C=C(C)C#CC(Cc1ccccc1)N(CC1CC1)/C(N)=N/C(=O)OCc1ccccc1 (configuration not stated) -3.31%
COc1ccc(C(=O)Nc2c(N)nc(SCC(=O)Nc3ccc(C(C)=O)cc3)[nH]c2=O)cc1 0.6%
O=C(Nc1ccc(Cl)cc1)Nc1ccc(Oc2cccnc2)nc1 1.37%
COCCCNc1nc2c(-c3cccc(C)c3)nnn2c2ccc(Cl)cc12 1.2%
CC1Cn2c(nnc2-c2cccs2)S1 (configuration not stated) 5.98%
COc1cccc(/C=C/C(=O)OCC(=O)N2CCCc3ccccc32)c1 -0.48%
COc1ccccc1CNC(=O)C1CCN(S(=O)(=O)c2ccc3c(c2)CC(C)N3C(=O)C2CC2)CC1 (configuration not stated) 0.46%
CCCCn1ccnc1C(=O)c1cccc(S(=O)(=O)N2c3ccccc3CC2C)c1 (configuration not stated) -0.73%
CCCC(O)(c1ccccc1)C(c1ccccc1)c1ccccn1 (configuration not stated) 3.01%
Oc1ccc(/C=C/c2c(F)cccc2F)c2cccnc12 -1.47%
COC(=O)C1CN(CC(C)C)CCS(=O)(=O)N1Cc1ccc(C)cc1 (configuration not stated) 6.76%
COc1ccc(-n2c(SCC(=O)Nc3ccc4cn[nH]c4c3)nnc2-c2cccnc2)cc1 -1.98%
COc1ccc(C)cc1NC(=O)CSc1nc(SC)ns1 16%
CN(C(=O)CN1CCN(c2cc(-c3ccc(OCc4ccccc4)cc3)ncn2)CC1)c1ccccc1 -1.91%
COCCN1C(=O)C(=O)/C(=C(/O)c2ccc(S(=O)(=O)N3CCCCC3)cc2)C1c1ccc(OC)c(OC)c1 (configuration not stated) -2.03%
O=C(CSc1nc2nccnc2c(=O)n1Cc1cccs1)Nc1ccccc1F 5%
CC(=O)C1(C(=O)Nc2nccs2)CC(c2ccccc2C(F)(F)F)=NO1 (configuration not stated) 5.04%
N#Cc1ccccc1OC[C@@H](O)CN1CCC(C(O)(c2ccccc2)c2ccccc2)CC1 -3.45%
CN1CCCc2nc(-c3ccccc3)ccc21 -1.81%
Cc1ccc(Cc2c(-c3ccc(C)cc3)nc3c4ccccc4ccn23)cc1 -3.94%
COc1ccc(C(C)NC(=S)NC2CCCCC2)cc1OC (configuration not stated) -2.42%
O=C(CSc1nnc(C2CC2)n1Cc1ccccc1)Nc1cccnc1Cl 4.21%
CCOc1ccc(-n2c(SCC(=O)Nc3cc(C)c(NC(=O)c4ccccc4)cc3OC)nnc2-c2cccc(Cl)c2)cc1 7.2%
O=C(NCC1COc2ccccc2O1)c1ccc(NC(=O)c2cc(F)ccc2F)cc1 (configuration not stated) 4.4%
CC(NC(=S)NC1CCCCC1)C(c1ccccc1)N1CCOCC1 (configuration not stated) 0.42%
COc1ccc(-n2c(COc3ccccc3)nnc2SCC(=O)Nc2ccc3c(c2)OCO3)cc1 0.3%
Cc1ccc(C(=O)N(Cc2ccccn2)CC2CCCO2)cc1 (configuration not stated) -2.09%
CCOc1cc(/C=N/n2cnnc2)c(Br)cc1O 4.53%
CC(=O)NC(CC(=O)Nc1nc(-c2ccccc2)c(C(C)=O)s1)c1ccccc1 (configuration not stated) 1.97%
O=c1[nH]c2c(c(=O)n1-c1ccccc1)CCO2 3.18%
COC(=O)c1cccc(Cn2ccc3ccc(-c4ccc5ccn(C(=O)C6CCCCC6)c5c4)cc32)c1 3.39%
O=C(CSc1nc2ccccc2s1)NN=Cc1ccc(O)cc1O -0.64%
COc1ccccc1NC(=O)COC(=O)COc1ccccc1F -0.97%
COc1cc(C2C(C#N)=C(C)NC3=C2C(=O)CC(C)(C)C3)ccc1O (configuration not stated) -0.43%
COC(=O)C1CN(Cc2cn(Cc3ccc(F)cc3)nn2)CCS(=O)(=O)N1Cc1ccc(Cl)cc1 (configuration not stated) -0.68%
O=C(NCCOc1cccnc1)c1ccc(OC2CCN(Cc3ccccn3)CC2)cc1 3.52%
COc1ccc(C2CC(c3cccs3)=NN2c2nc(C)c(C(C)=O)s2)cc1OC (configuration not stated) 0.1%
O=C(O)CCC(=O)N(Cc1ccccc1)Cc1ccccc1 -4.57%
CCCCNC(=O)C[C@H]1C[C@@]2(C(=O)OC)C(=C[C@H](COCc3ccccc3)O[C@@H]2C)N(Cc2ccc(Cl)cc2Cl)C1=O -3.14%
COP(=O)(O)CNC(=O)OCc1ccccc1 -3.79%
O=C(CSc1ccccc1)Nc1cccc(S(=O)(=O)N2CCCCC2)c1 -5.2%
O=C(Cn1nc([N+](=O)[O-])nc1Br)NC1CCCCC1 -3.64%
COc1ccc(C(=O)N2CCN(c3ccc(C(C)=O)cc3F)CC2)cc1S(=O)(=O)NC1CC1 2.01%
CCCCCN1CCCCC(NC(=O)C(C)CCC)C1=O (configuration not stated) 3.28%
N#Cc1ccccc1-n1c(N)c(C(=O)N2CCCC2)sc1=S 12.5%
CCc1ccc(N(C(=O)c2csnn2)C(C(=O)NC2CCCCC2)c2ccncc2)cc1 (configuration not stated) 0.98%
O=C(Nc1cc(S(=O)(=O)N2CCOCC2)ccc1OCC(F)(F)F)c1ccc(N2CCCC2=O)cc1 -0.65%
CC(C)(C)OC(=O)NCCc1ccccc1/C=C/S(=O)(=O)NCc1ccc(F)cc1 0.24%

inhibition, active:
O=C(Nc1ccccc1Cl)/C(Cl)=C(\Cl)S(=O)c1ccccc1 (configuration not stated) 80.3%
COc1ccc(NC(=O)CN(C)C(=O)c2cc(-c3ccc(C)o3)nc3ccccc23)cc1 26.9%
CCOC(=O)c1ccc(N2C(=O)CC(N3CCC(C(=O)OCC)CC3)C2=O)cc1 (configuration not stated) 53.2%
O=C(NC(Cc1c[nH]c2ccccc12)C(=O)O)/C(=C/c1ccco1)NC(=O)c1ccccc1 (configuration not stated) 25.5%
CCC(=C/c1sc2ccc3ccccc3c2[n+]1C)/C=C1\Sc2ccc3ccccc3c2N1C 75.6%
CCc1ccc(NC2Nc3cc(C)nn3S2)cc1 (configuration not stated) 30.6%
O=C(O)CCn1c(O)c(C=C2N=c3ccccc3=N2)sc1=S 29.5%
NC(=O)c1ccc(NC(=O)COC(=O)c2c3c(nc4ccccc24)/C(=C\c2ccc4c(c2)OCO4)CCC3)cc1 141%
C=CC1=C(C(=O)O)N2C(=O)[C@@H](NC(=O)/C(=N\OCC(=O)O)c3csc(N)n3)[C@H]2SC1 23.7%
Cc1sc(NC(=O)c2ccc3ncsc3c2)c(C(N)=O)c1C 33.8%
COc1cc(C(=S)N2CCOCC2)ccc1O 24.1%
COc1ccc(-c2cc3c(c4c2ccn4C)C2CCC3C2)cn1 (configuration not stated) 32.2%
CCN(CC)c1ccc2oc(=O)c(C)nc2c1 46.6%
COc1ccc(N2C(=O)CC(Sc3n[nH]c(-c4ccc(C)cc4)n3)C2=O)cc1 (configuration not stated) 66%
CNC(=S)NNC(=O)c1oc2nc(-c3ccccc3)cc(-c3ccco3)c2c1N 21.9%
CSc1ccc(C=Nn2c(-c3ccc(F)cc3)n[nH]c2=S)cc1 21.3%
O=C(c1cccnc1)N(c1cc2sc(=O)oc2c2ccccc12)S(=O)(=O)c1ccccc1 78.8%
